Assay [1] can be described thus: ATG_TCF_b_cat_CIS: Attagene CIS-FACTORIAL HepG2 Assay for human T-Cell-Factor with beta-catenin (TCF/b-cat) (AID 2282965; active = hit-call score of the fitted dose curve at least 0.9, where 1 is the maximum; inactive = score below 0.9). To be noted: HepG2 TCF/beta-catenin cis-reporter transcription, actives raise or lower the signal. The gist of the method: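 Endogenous transcription factor activity is captured through cis-promoter reporter constructs transiently introduced into human HepG2 liver cells. Induced reporter mRNA is measured after 24 h and fitted bidirectionally relative to DMSO.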

Assay [2] in a line: ATG_TAL_CIS: Attagene CIS-FACTORIAL HepG2 Assay for human TAL Basal Promoter (AID 2282966; active = hit-call score of the fitted dose curve at least 0.9, where 1 is the maximum; inactive = score below 0.9;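 also: background control endpoint measuring basal TAL promoter reporter mRNA not a specific factor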). To be noted: HepG2 Attagene cis-factorial TAL promoter reporter; actives raise or lower the signal. The gist of the method:
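Endogenous transcription-factor activity is sensed in HepG2 cells through transfected cis-promoter reporter constructs. After 24 h dosing, reporter transcripts are quantified by RT-PCR and capillary electrophoresis. Gain or loss of signal is fitted relative to DMSO.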

A short description of assay [3]: ATG_TGFb_CIS: Attagene CIS-FACTORIAL HepG2 Assay for human Transforming Growth Factor (TGF) (AID 2282967; active = hit-call score of the fitted dose curve at least 0.9, where 1 is the maximum; inactive = score below 0.9). To be noted: HepG2 Attagene CIS TGFb reporter, mRNA transcription; actives raise or lower the signal. The gist of the method: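 HepG2 cells transiently transfected with cis-promoter-driven multiple reporter units measure endogenous TF activity; reporter mRNA quantified at 24 h by RT-PCR, FAM labeling, HpaI digestion and capillary electrophoresis. Bidirectional fit vs DMSO.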

Assay [4] can be described thus: ATG_VDRE_CIS: Attagene CIS-FACTORIAL HepG2 Assay for human Vitamin D Receptor Element (VDRE) (AID 2282968; active = hit-call score of the fitted dose curve at least 0.9, where 1 is the maximum; inactive = score below 0.9). To be noted: HepG2 VDRE cis-reporter transcription, actives raise or lower the signal. Summed up:
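Measures endogenous factor activity through cis-element-driven reporter transcripts in transiently transfected HepG2. Cells are treated 24 h; reporter mRNA is quantified by RT-PCR and capillary electrophoresis; fitting is bidirectional.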

In assay [5] the target is Nuclear receptor subfamily 1 group I member 3 (Homo sapiens) (UniProt Q14994). The experiment in a line: ATG_CAR_TRANS: Attagene TRANS-FACTORIAL HepG2 Assay for human Constitutive Androstane Receptor (CAR) (AID 2282969).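 Also: activators raise reporter mRNA above DMSO so AC50 marks induction.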 The note with it: HepG2 Attagene TRANS-FACTORIAL CAR reporter. The gist of the method:
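Signal is reporter mRNA induction relative to DMSO, measured 24 h after dosing by RT-PCR with fluorescent primer extension and capillary electrophoresis. Human HepG2 liver cells carried transiently transfected chimeric NR-Gal4/GAL4-UAS reporter constructs.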

The target of assay [6] is Estrogen receptor (Homo sapiens) (UniProt P03372). The experiment in a line: ATG_ERa_TRANS: Attagene TRANS-FACTORIAL HepG2 Assay for human Estrogen Receptor alpha (ERa) (AID 2282970). To be noted: HepG2 Attagene TRANS ERa GAL4 reporter, mRNA. The gist of the method: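 Transfected HepG2 cells carrying GAL4-UAS-driven reporter units were dosed for 24 hours. Total RNA was reverse-transcribed, reporter sequences PCR-amplified, FAM-labelled, HpaI-digested and resolved by capillary electrophoresis. Increases over DMSO control defined activity.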

Assay [7] has as its target Steroid hormone receptor ERR1 (Homo sapiens) (UniProt P11474). The experiment in a line: ATG_ERRa_TRANS: Attagene TRANS-FACTORIAL HepG2 Assay for human Estrogen-Related Receptor alpha (ERRa) (AID 2282971). The note with it: HepG2 Attagene TRANS reporter, ERRa transactivation. Summed up: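 HepG2 cells were transiently transfected with multiple GAL4-UAS reporter units, then dosed with compound for 24 h. Total RNA was reverse-transcribed, reporter cDNA PCR-amplified and fluorescently labelled, and fragments resolved by capillary electrophoresis; induction was compared with DMSO.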

Assay [8] concerns the target X-box-binding protein 1 (Homo sapiens) (UniProt P17861). Kind of assay: ATG_Xbp1_CIS: Attagene CIS-FACTORIAL HepG2 Assay for human X-box Binding Protein 1 (XBP1) (AID 2282972; active = hit-call score of the fitted dose curve at least 0.9, where 1 is the maximum; inactive = score below 0.9). To be noted: HepG2 XBP1 cis-element reporter, Attagene multiplex; actives raise or lower the signal. Summed up:
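Changes in reporter transcript abundance, read by RT-PCR and capillary electrophoresis, reflect endogenous transcription factor activity. Transfected HepG2 cells received compound for 24 hours; DMSO defined baseline for bidirectional analysis.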

Assay [9] deals with Androgen receptor (Homo sapiens) (UniProt P10275). The experiment in a line: ATG_AR_TRANS: Attagene TRANS-FACTORIAL HepG2 Assay for human Androgen Receptor (AR) (AID 2282973). To be noted: HepG2 Attagene TRANS-FACTORIAL AR reporter transcription. Summed up: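 Transfected HepG2, 24 h treatment, chimeric NR-Gal4 driving GAL4-UAS reporters. mRNA induction by RT-PCR/capillary electrophoresis fluorescence; DMSO as negative control and baseline.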

Assay [10] in a line: ATG_GAL4_TRANS: Attagene TRANS-FACTORIAL HepG2 Assay for GAL4 (Internal Marker) (AID 2282976). The note with it: HepG2 Attagene TRANS GAL4 internal marker reporter. Summed up:
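Fluorescence from capillary electrophoresis of labelled RT-PCR products quantifies reporter mRNA induction after 24 h dosing of HepG2 cells carrying transfected GAL4-UAS reporter transcription units. Vehicle DMSO serves as baseline.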

Assay [11] addresses Estrogen-related receptor gamma (Homo sapiens) (UniProt P62508). Kind of assay: ATG_ERRg_TRANS: Attagene TRANS-FACTORIAL HepG2 Assay for human Estrogen-Related Receptor gamma (ERRg) (AID 2282977).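 Also: hits increase reporter signal over DMSO so potencies reflect activators.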 To be noted: HepG2 Attagene TRANS reporter, ERRg transactivation. The gist of the method: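 Exogenous NR-Gal4 chimera activity was assessed in HepG2 cells bearing transfected GAL4-UAS reporters. After 24 h dosing, total RNA underwent RT-PCR, fluorescent primer extension and HpaI digestion before capillary electrophoresis, with gain of signal scored against DMSO.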

Assay [12] addresses Glucocorticoid receptor (Homo sapiens) (UniProt P04150). The experiment in a line: ATG_GR_TRANS: Attagene TRANS-FACTORIAL HepG2 Assay for human Glucocorticoid Receptor (GR) (AID 2282978).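 Also: activators score as hits since higher reporter transcript over DMSO is fitted.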 The note with it: HepG2 Attagene TRANS GR reporter, mRNA transcription. The gist of the method:
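Transient MRTU transfection of HepG2 (GAL4-UAS reporters, exogenous NR-GAL4 chimeras), 24 h dosing. Readout: reporter transcript via RT-PCR + capillary electrophoresis fluorescence. Positive direction vs DMSO baseline.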

The target in assay [13] is Bile acid receptor (Homo sapiens) (UniProt Q96RI1). The experiment in a line: ATG_FXR_TRANS: Attagene TRANS-FACTORIAL HepG2 Assay for Farnesoid X Receptor (FXR) (AID 2282979).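 Also: hits raise reporter mRNA above DMSO so AC50 marks FXR activation.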 The note with it: HepG2 Attagene TRANS FXR-GAL4 reporter transcription. Summed up:
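Chimeric FXR-GAL4 activity in transiently transfected human HepG2 liver cells is scored as induction of reporter mRNA after 24 h of dosing. Detection uses RT-PCR with fluorescent labelling and capillary electrophoresis, with DMSO serving as baseline.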

Assay [14] has as its target Oxysterols receptor LXR-alpha (Homo sapiens) (UniProt Q13133). The experiment in a line: ATG_LXRa_TRANS: Attagene TRANS-FACTORIAL HepG2 Assay for human Liver X Receptor alpha (LXRa) (AID 2282980). The note with it: HepG2 Attagene TRANS reporter, LXRa transactivation. Summed up: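 Transient HepG2 transfectants, 24 h dosing, RT-PCR/CE mRNA reporter quantitation; gain-of-signal vs DMSO.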

In assay [15] the target is Oxysterols receptor LXR-beta (Homo sapiens) (UniProt P55055). The experiment in a line: ATG_LXRb_TRANS: Attagene TRANS-FACTORIAL HepG2 Assay for human Liver X Receptor beta (LXRb) (AID 2282981). The note with it: HepG2 Attagene TRANS GAL4-LXRb reporter, mRNA. The gist of the method: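 After 24 h of chemical treatment, transfected HepG2 cells yield total RNA; reporter cDNA is PCR-amplified, FAM-labelled, HpaI-cut and run on capillary electrophoresis. Signal reflects chimeric LXRb-Gal4 activity on GAL4-UAS reporters.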

Assay [16] deals with Hepatocyte nuclear factor 4-alpha (Homo sapiens) (UniProt P41235). The experiment in a line: ATG_HNF4a_TRANS: Attagene TRANS-FACTORIAL HepG2 Assay for human Hepatocyte Nuclear Factor 4 alpha (HNF4a) (AID 2282982). The note with it: HepG2 HNF4a transactivation reporter, mRNA readout. Summed up: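 Multiplexed reporter assay: transfected HepG2, 24 h exposure, total RNA → oligo(dT) RT → PCR → 6-FAM extension → HpaI digest → CE fluorescence. DMSO = negative control.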

Assay [17] can be described thus: ATG_M_06_TRANS: Attagene TRANS-FACTORIAL HepG2 Assay for M06 Transcription Factor (Internal Marker) (AID 2282983). The note with it: HepG2 Attagene TRANS M06 internal marker reporter. The gist of the method: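 Human liver HepG2 cells bearing transiently transfected chimeric NR-GAL4 reporter units were treated with chemicals for 24 h. Total RNA was reverse-transcribed, reporter sequences amplified and labelled, then quantified by capillary electrophoresis. Activity was fitted upward relative to DMSO.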

Assay [18] in a line: ATG_M_32_TRANS: Attagene TRANS-FACTORIAL HepG2 Assay for M32 Transcription Factor (Internal Marker) (AID 2282984).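 Also: transcript level of a background control reporter unit measured by RT-PCR and capillary electrophoresis.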 To be noted: HepG2 Attagene TRANS M32 internal marker reporter. The gist of the method:
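Cell-based TRANS-format assay in HepG2: exogenous chimeric GAL4 reporter units transiently expressed, compounds applied 24 h. Reporter mRNA detected by RT-PCR plus capillary electrophoresis; this readout is an internal background marker.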

Assay [19] has as its target Nuclear receptor subfamily 4 group A member 2 (Homo sapiens) (UniProt P43354). The experiment in a line: ATG_NURR1_TRANS: Attagene TRANS-FACTORIAL HepG2 Assay for human Nuclear Receptor Related Protein 1 (NURR1) (AID 2282985). To be noted: HepG2 Attagene TRANS reporter, mRNA readout. The gist of the method: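 Measures transcriptional activation by an exogenous NR-Gal4 chimera in transfected HepG2 liver cells. After 24 h, reporter RNA is reverse-transcribed, amplified and resolved by capillary electrophoresis; DMSO defines baseline.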

These results are taken from PubChem BioAssay (EPA / NIEHS).

As a reminder, the AC50 is the concentration at which the activity in the assay is half-maximal.

Results filed as inconclusive are left out. Calls of active or inactive are those of the source. The calls were made as follows, unless noted: active = hit-call score of the fitted dose curve at least 0.9, where 1 is the maximum; inconclusive = response in the unintended direction; inactive = score below 0.9.

Chain of Steroid hormone receptor ERR1 (Homo sapiens) (P11474 whole entry, looked up, the tested form may be a part): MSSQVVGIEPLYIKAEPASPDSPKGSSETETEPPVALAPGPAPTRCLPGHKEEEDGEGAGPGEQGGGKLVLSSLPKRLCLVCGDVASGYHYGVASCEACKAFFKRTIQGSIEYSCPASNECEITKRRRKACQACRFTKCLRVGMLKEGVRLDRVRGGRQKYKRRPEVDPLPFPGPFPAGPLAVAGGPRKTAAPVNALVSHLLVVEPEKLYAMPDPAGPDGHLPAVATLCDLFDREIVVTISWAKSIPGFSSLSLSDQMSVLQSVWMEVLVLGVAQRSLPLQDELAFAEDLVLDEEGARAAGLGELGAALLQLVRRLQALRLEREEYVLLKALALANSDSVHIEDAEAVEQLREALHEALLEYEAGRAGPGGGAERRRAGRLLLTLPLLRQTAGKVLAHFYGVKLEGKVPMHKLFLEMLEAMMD
Chain of Oxysterols receptor LXR-beta (Homo sapiens) (P55055 whole entry, looked up, the tested form may be a part): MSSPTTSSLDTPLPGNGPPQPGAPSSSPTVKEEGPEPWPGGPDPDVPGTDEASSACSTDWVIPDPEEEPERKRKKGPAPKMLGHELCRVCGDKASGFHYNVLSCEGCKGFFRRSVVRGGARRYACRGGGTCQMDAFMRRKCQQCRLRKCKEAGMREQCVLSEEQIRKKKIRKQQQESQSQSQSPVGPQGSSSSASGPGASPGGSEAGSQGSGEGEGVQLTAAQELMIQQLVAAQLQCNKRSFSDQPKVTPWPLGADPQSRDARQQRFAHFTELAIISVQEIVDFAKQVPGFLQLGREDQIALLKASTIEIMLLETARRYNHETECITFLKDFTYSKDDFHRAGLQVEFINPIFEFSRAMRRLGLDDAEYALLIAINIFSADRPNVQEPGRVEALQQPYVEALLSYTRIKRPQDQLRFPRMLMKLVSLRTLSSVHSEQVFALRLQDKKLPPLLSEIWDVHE
Chain of Glucocorticoid receptor (Homo sapiens) (P04150 whole entry, looked up, the tested form may be a part): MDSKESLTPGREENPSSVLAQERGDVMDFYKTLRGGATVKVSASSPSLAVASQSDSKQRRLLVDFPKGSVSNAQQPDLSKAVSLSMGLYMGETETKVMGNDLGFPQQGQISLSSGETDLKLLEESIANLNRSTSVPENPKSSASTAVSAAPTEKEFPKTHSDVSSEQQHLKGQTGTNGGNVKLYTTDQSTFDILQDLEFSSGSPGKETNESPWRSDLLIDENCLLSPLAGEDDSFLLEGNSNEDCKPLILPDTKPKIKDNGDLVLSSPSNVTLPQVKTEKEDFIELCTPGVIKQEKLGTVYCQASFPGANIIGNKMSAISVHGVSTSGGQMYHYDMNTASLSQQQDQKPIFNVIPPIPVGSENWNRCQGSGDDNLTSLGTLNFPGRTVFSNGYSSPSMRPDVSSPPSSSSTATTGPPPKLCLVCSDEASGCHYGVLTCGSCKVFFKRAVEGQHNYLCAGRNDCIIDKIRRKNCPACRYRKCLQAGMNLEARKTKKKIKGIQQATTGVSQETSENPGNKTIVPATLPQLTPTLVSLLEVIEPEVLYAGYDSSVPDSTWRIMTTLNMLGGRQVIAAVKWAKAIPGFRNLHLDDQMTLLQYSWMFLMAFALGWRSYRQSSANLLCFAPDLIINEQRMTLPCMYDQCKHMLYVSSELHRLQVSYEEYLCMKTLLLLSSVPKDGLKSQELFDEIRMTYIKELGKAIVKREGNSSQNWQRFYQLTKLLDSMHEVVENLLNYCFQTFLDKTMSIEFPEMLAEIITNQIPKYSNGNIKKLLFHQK
Chain of Bile acid receptor (Homo sapiens) (Q96RI1 whole entry, looked up, the tested form may be a part): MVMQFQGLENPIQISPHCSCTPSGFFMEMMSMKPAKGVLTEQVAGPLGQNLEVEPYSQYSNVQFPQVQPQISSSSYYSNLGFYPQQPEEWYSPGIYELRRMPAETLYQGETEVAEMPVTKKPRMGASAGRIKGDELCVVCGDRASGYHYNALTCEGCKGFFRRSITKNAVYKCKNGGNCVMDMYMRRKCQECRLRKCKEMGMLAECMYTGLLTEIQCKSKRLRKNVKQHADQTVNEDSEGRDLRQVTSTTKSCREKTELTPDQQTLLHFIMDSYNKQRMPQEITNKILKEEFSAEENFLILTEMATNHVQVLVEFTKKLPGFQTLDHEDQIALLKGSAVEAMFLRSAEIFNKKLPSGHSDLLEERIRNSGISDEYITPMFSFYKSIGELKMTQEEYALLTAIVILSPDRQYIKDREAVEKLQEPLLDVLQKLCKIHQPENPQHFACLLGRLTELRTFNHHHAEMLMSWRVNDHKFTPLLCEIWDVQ
Chain of Androgen receptor (Homo sapiens) (P10275 whole entry, looked up, the tested form may be a part): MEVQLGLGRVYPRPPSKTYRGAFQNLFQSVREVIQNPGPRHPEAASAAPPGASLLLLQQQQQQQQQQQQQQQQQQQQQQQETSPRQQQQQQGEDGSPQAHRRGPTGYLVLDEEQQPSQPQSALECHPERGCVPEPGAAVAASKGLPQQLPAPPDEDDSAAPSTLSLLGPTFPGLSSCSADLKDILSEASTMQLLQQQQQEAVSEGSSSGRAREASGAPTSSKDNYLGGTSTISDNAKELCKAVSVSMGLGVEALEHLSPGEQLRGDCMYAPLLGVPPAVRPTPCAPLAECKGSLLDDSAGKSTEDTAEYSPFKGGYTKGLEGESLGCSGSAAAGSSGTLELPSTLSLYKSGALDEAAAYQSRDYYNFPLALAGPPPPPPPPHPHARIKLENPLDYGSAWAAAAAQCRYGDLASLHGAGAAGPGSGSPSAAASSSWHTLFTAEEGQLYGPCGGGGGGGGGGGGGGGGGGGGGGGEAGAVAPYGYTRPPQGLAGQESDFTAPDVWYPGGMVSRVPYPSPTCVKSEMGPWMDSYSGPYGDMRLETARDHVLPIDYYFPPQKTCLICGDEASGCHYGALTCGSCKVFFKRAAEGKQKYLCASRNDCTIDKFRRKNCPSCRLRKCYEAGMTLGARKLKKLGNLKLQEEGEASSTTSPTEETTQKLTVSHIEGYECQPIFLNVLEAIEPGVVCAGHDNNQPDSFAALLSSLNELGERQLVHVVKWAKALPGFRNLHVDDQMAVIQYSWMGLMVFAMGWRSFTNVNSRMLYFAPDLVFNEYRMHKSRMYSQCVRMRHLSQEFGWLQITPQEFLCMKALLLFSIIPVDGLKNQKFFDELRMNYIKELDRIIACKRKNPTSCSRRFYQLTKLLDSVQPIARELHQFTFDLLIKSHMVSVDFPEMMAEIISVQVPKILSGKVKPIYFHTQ
Chain of Estrogen receptor (Homo sapiens) (P03372 whole entry, looked up, the tested form may be a part): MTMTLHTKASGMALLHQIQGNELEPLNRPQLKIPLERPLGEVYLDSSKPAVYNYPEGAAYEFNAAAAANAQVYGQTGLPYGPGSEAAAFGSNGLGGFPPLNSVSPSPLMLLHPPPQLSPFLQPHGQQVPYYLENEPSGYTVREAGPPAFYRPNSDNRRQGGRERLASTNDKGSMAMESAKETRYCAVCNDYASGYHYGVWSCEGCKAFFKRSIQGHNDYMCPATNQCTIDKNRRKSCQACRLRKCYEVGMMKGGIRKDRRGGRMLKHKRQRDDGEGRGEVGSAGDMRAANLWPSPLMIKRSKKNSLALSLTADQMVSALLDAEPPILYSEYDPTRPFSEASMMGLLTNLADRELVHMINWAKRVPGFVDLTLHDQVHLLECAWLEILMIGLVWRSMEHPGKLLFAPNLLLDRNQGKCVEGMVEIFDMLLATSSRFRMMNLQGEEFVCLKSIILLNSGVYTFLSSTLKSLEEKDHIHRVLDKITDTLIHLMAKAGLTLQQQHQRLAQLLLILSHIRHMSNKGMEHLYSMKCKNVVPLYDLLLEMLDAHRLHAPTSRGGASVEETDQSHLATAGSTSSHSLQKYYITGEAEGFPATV
Chain of Oxysterols receptor LXR-alpha (Homo sapiens) (Q13133 whole entry, looked up): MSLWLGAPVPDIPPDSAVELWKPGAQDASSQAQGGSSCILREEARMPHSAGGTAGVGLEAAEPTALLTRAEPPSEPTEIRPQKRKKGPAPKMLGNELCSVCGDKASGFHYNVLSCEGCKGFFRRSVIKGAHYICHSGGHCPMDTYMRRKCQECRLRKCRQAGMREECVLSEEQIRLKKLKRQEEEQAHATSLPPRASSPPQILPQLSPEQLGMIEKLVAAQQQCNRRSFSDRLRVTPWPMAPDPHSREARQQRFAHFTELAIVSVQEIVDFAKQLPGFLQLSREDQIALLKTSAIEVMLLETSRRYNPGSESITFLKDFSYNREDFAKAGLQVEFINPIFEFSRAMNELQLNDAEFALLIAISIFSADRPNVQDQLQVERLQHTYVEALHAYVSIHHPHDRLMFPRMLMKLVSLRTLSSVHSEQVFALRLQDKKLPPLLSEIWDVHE
Chain of Nuclear receptor subfamily 1 group I member 3 (Homo sapiens) (Q14994 whole entry, looked up, the tested form may be a part): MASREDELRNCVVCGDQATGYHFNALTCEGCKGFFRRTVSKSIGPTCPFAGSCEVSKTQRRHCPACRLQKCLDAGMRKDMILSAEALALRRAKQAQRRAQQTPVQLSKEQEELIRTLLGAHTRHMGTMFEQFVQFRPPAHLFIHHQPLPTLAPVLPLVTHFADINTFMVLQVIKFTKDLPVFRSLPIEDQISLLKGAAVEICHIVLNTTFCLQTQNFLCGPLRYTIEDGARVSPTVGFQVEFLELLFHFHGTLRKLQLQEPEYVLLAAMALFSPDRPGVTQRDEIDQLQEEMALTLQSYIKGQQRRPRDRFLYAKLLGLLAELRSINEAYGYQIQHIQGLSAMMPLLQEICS
Chain of X-box-binding protein 1 (Homo sapiens) (P17861 whole entry, looked up): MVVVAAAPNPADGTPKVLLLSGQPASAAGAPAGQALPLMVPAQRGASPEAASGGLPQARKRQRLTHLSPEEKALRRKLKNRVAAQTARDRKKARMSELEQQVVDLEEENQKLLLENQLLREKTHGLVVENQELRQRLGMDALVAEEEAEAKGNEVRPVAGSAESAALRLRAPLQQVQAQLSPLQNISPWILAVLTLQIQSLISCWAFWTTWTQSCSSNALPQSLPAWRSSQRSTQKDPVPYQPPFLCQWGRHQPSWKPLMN

Regarding `O=C(O)C(F)(OC(F)(F)C(F)(F)C(F)(F)F)C(F)(F)F` (stereo not given), the compound was classed as inactive in [1], in assay [2], in assay [3], in assay [4], in [5] and in [6]. The compound was classed as inactive in assay [7], in [8], in [9], in [10], in assay [11] and in assay [12]. Besides, the compound was classed as inactive in assay [13], in assay [14], in assay [15], in assay [16], in assay [17] and in assay [18]. Also, the outcome in [19] was inactive.

On to `CO/N=C(/C(=O)OC)c1ccccc1COc1ccccc1C`, for which the call in [1], in [2], in [3], in [5], in assay [9] and in assay [12] was inactive. Moreover, the result in assay [13], in assay [17] and in assay [18] was inactive. Further, the figures for the AC50 in assay [4], in assay [6] and in assay [8] were 13 µM (active), 2.6 µM (active) and 35.2 µM (active), respectively.

In the case of `ClC1=C(Cl)C2(Cl)C3C(Cl)C(Cl)CC3C1(Cl)C2(Cl)Cl` (stereo not given), the AC50 was 27.1 µM (active) in [1]; 3.76 µM (active) in [4]; 13.4 µM (active) in [6]; 100 µM (active) in [12]; 54.7 µM (active) in assay [13]. Besides, the compound was called inactive in assay [2], in assay [3], in assay [5], in assay [8], in [9] and in assay [15]. Moreover, the compound was classed as inactive in assay [17] and in assay [18].

As for `COP(N)(=S)OC`, the result in assay [1], in assay [2], in assay [3], in [4], in [5] and in assay [6] was inactive. Besides, the call in assay [7], in assay [8], in [9], in assay [10], in assay [12] and in [18] was inactive.

For the compound `c1ccc2c(c1)sc1ccccc12`, the compound was classed as inactive in [1], in [2], in [3], in assay [4], in [5] and in assay [7]. Further, the result in assay [8], in assay [12], in assay [13], in [14], in [15] and in [17] was inactive. In assay [18], the outcome was inactive. The AC50 in assay [6] was 63.7 µM (active).
